This is an account of results in PubChem BioAssay AID1490 (National Center for Advancing Translational Sciences (NCATS), 2009).

“And” between values parts separate entries of the source, which are not always exact repeats. Equal entries are not always repeated. The whole screen tested about 310,000 compounds, of which about 11,000 (3.5%) were called active. Inconclusive results (about 4%) are left out. The full list was thinned out, with actives kept by preference. The source holds several records for some structures; these can differ, active in one and inactive in another. A number with no mark means an inactive call. The call rests on the fitted dose curve; in most records, active means well fitted inhibition curve with a large enough effect; inconclusive means small, poorly fitted or top-dose-only effect, or another doubt; inactive means no such curve, though single readings can be large or run the other way.
Potency means the concentration at half of the fitted maximal effect.

For this test, the target named is 4'-phosphopantetheinyl transferase ffp (Bacillus subtilis) (UniProt Q9F4F7). Description: qHTS Assay for Inhibitors of Bacillus subtilis Sfp phosphopantetheinyl transferase (PPTase).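 Further: the enzyme is Sfp with the accession as filed and its product quenches rhodamine fluorescence.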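 On largest response in the series, negative = inhibition: 0% = enzyme reaction without inhibitor and -100% = no enzyme wells.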 Conditions: Biochemical Sfp PPTase activity. Put shortly:
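With Hepes-Na pH 7.6 buffer containing 10 mM MgCl2, Sfp (15 nM) modified BHQ-2-YbbR (12.5 uM) using rhodamine-CoA (5 uM). Two reads 30 minutes apart at 525/598 nm yielded each well's rate.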
In general terms: In qHTS, concentration-response curves come from the screen itself.
With `COc1ccc(CNCCc2ccc3c(c2)OCO3)c(OC)c1OC`, the largest response in the series, negative = inhibition was -17.5%. Turning to `N#CC(C#N)=Cc1cc(O)c(O)c([N+](=O)[O-])c1`, the largest response in the series, negative = inhibition was -27.4% and 8.16%.

`CCC(=O)CC(c1ccc([N+](=O)[O-])cc1)c1c(O)c2ccccc2oc1=O` (configuration not stated): the largest response in the series, negative = inhibition was 6.92%. In the case of `O=P1(Oc2ccccc2)CC(O)C(O)C(COCc2ccccc2)O1` (configuration not stated), the largest response in the series, negative = inhibition is -2.12%.

`Cc1c(C(=O)O)cccc1-n1c(C)cc(/C=C2\C(=O)NC(=O)N(c3ccc4c(c3)OCO4)C2=O)c1C`: the largest response in the series, negative = inhibition is -16.8%. In the case of `CN(C)CC1CCCCC1OC(=O)c1ccc(Cl)c(Cl)c1` (configuration not stated), the largest response in the series, negative = inhibition was -11.6%.

Consider `O=C(CCN1CCCCC1)NCC(=O)Nc1ccc(Br)cc1C(=O)c1ccccc1`, for which the largest response in the series, negative = inhibition was -17.5%. On to `CO[C@H]1[C@@H](O)[C@@H](C)O[C@H](O[C@H]2[C@H](Oc3cccc4c(O)c5c(=O)oc6ccc(C)c7c(=O)oc(c34)c5c67)O[C@H](C)[C@H](O)[C@@H]2O)[C@@H]1O`, for which the largest response in the series, negative = inhibition was -22.5%. Regarding `N[C@H](C(=O)O)c1cc(=O)[nH]o1`, the largest response in the series, negative = inhibition was 2.79%. Consider `Cc1ccc(C2CN(C)CC2C(=O)c2ccc(F)cc2)cc1` (configuration not stated), for which the largest response in the series, negative = inhibition was 15%. For `CCCCC/C=C\C/C=C\C/C=C\CCCCCCC(=O)NCCO`, the largest response in the series, negative = inhibition is -6.26% and -18.5% and 24.4%. For `CCCCC/C=C\C/C=C\C/C=C\C=C\[C@H](CCCC(=O)O)OO`, the largest response in the series, negative = inhibition is 1.29% and 7.78%. Consider `CCCCC/C=C\C/C=C\C/C=C\C/C=C\CCCCCC(=O)NCCO`, for which the Potency was 25.1 µM (active); the largest response in the series, negative = inhibition was -11.4% and -19.7% and 32%.

Take `c1ccc(CN2CC[C@@]3(CCCNC3)C2)cc1`: the largest response in the series, negative = inhibition was 1.98%. For `CC(=O)Oc1ccccc1C(=O)Nc1ncc([N+](=O)[O-])s1`, the Potency is 50.1 µM (active) and the largest response in the series, negative = inhibition was -19.7%. Take `Cc1ccc(N(C)C(=O)Oc2cccc3ccc(C)nc23)cc1`: the largest response in the series, negative = inhibition was 4.73%.

For the molecule `CCN1C[C@]2(C)CC[C@H](O)[C@@]34[C@@H]5CC6[C@@H](OC)C[C@@](O)([C@@H]5[C@@H]6O)[C@H](C[C@@H]23)[C@H]14`, the largest response in the series, negative = inhibition is 12.6%. In the case of `CN(C)CC1CCCCC1=O` (configuration not stated), the largest response in the series, negative = inhibition was 9.1%. For the molecule `COP(=O)(NS(=O)(=O)c1ccccc1)OC`, the largest response in the series, negative = inhibition was 17.4%. As for `O=Cc1cn(Cc2ccc(F)cc2Cl)c2ccccc12`, the largest response in the series, negative = inhibition was 0.0934%. For the molecule `CCN1C[C@]2(COC)C(O)C[C@H](OC)[C@@]34C5C[C@]6(O)C(OC)C(O)[C@](OC(C)=O)(C5C6OC(=O)c5ccccc5)C(C(OC)C23)C14` (some centres not stated), the largest response in the series, negative = inhibition was 5.25%. In the case of `O=C(Nc1cccc(F)c1)N1CC[C@@]2(CCCN(C(=O)Oc3ccccc3)C2)C1`, the largest response in the series, negative = inhibition is -5.07%.

Consider `O=C1NC(=O)N(c2ccccc2)C(=O)/C1=C/c1ccc([N+](=O)[O-])s1`, for which the Potency is 35.5 µM (active). In the case of `CN(C)P(=S)(Nc1ccccc1)C(Cl)(Cl)Cl` (configuration not stated), the largest response in the series, negative = inhibition was 10.7%.

`CCN1C[C@@]2(COC)CC[C@H](OC)[C@]34[C@@H]1[C@]1(OCO[C@@]15C[C@@H](OC)C1C[C@H]3[C@H]5[C@@H]1OC)[C@H](O)[C@@H]24`: the largest response in the series, negative = inhibition is 4.99%. In the case of `Nc1ccc(-c2ccc(N)c(N)c2)cc1N`, the largest response in the series, negative = inhibition is -2.55%. On to `Cc1noc(C)c1CSc1nc2cc(S(=O)(=O)N3CCOCC3)ccc2o1`, for which the Potency is 20 µM (active).

For the molecule `CN(C)C(=O)Oc1ccc2c(c1)O/C(=C\c1ccccc1)C2=O`, the largest response in the series, negative = inhibition was 2.07%.

On to `COc1cc(C(=S)N2CCOCC2)ccc1O`, for which the largest response in the series, negative = inhibition was 14.2%. As for `CCNC[C@H](O)c1cccc(O)c1`, the largest response in the series, negative = inhibition was 18.1%. Still for that read-out and setting: the result for `CC(=O)OC1C2CCC3C1(CC(O)[C@@]1(O)[C@@H](CC(O)C1(C)C)[C@]3(C)O)C[C@@]2(C)O` (some centres not stated) reads 6.04%. For the molecule `COc1ccc(CCn2c(O)c(C=NCCCn3ccnc3)c(=O)[nH]c2=O)cc1OC`, the largest response in the series, negative = inhibition was 15.8%. As for `O=c1c2ccccc2nc(/C=C/c2ccc(F)cc2)n1-c1ccccc1O`, the largest response in the series, negative = inhibition is -2%. Turning to `C1CC[C@H]([C@@]23C[C@H](C[C@H]4CCCN[C@H]42)[C@@H]2CCCCN2C3)NC1`, the largest response in the series, negative = inhibition was 15.7%. As for `CN[C@@H]1C[C@H]2O[C@@](C)([C@@H]1OC)n1c3ccccc3c3c4c(c5c6ccccc6n2c5c31)C(=O)NC4`, the largest response in the series, negative = inhibition is 0.89% and -25.9%. Same read-out and setting: the result for `c1ccc(CCCCN2CCC(c3ccccc3)CC2)cc1` reads -6.46% and 2.8%; that for `O=C(Nc1cccc2ccccc12)N1CCC2(CC1)OCCO2`, 0.463%. As to `O=C(O)CCn1cc(C=C2C(=O)NC(=S)NC2=O)c(-c2cccc(Br)c2)n1`, the Potency is 25.1 µM (active).

For the molecule `CO[C@@H]1C[C@@H](C[C@H]2CC[C@H](C)[C@@H]([C@@H](C)C(=O)O)O2)O[C@]2(O[C@](C)([C@H]3CC[C@@](C)(C4OC([C@H]5O[C@@](O)(CO)[C@H](C)C[C@@H]5C)C[C@@H]4C)O3)C[C@H]2C)[C@@H]1C` (some centres not stated), the largest response in the series, negative = inhibition was 23.4%. `NC[C@H](O)c1ccc(O)cc1`: the largest response in the series, negative = inhibition was 5.47%.
